30 compounds from PubChem BioAssay AID686940 (The Scripps Research Institute Molecular Screening Center, 2013) can be followed below.

About 2,600 (0.7%) of roughly 370,000 compounds were called active. Many of the other results were omitted from the sample, so actives are more common in it than they were. A number with no mark means an inactive call.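 Rule for the calls: active = inhibition above a per-plate cutoff, mean inhibition of test wells between control levels plus 3 SD (cut at about 38% in these data); inactive = the rest.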

In the test the target is COUP transcription factor 2 (Homo sapiens) (UniProt P24468). In words: COUP-TFII reporter suppression in human cells – cell-based, luciferase reporter, HEK293T, luminescence, primary screen (AID 686940).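 Note: cells cotransfected with COUP-TFII expression vector driving the NGFI-A reporter; 0% = median of COUP-TF2 test wells and 100% = reporter-only cells.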 The note with it: HEK293T NGFI-A luciferase reporter, at 8.6 µM, active compounds read high.
COUP transcription factor 2 (Homo sapiens), sequence (P24468 whole entry, looked up): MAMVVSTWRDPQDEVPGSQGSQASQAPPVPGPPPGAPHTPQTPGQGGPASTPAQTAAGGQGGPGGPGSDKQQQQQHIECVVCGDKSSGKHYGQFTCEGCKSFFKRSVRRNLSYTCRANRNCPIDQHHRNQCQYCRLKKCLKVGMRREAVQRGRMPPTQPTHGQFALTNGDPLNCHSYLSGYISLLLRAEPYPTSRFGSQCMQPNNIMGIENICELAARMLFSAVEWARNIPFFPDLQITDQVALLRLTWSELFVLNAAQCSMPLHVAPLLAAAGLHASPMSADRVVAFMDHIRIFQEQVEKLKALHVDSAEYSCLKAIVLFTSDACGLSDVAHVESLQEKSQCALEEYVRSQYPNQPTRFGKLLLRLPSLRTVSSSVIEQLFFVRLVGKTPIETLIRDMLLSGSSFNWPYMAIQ
Consider `CCOc1ccc(-c2cc(C)[n+](CCN(CC)CC)c(-c3ccc(OCC)cc3)c2)cc1`, for which the inhibition is 65.8% (active).

`CO[C@H]([C@H](C)/C=C/N(C)C=O)[C@@H](C)C(=O)CC[C@H](C)[C@H](O)[C@H](C)[C@H]1OC(=O)/C=C/C(C)=C/[C@H](O)[C@H](OC)C[C@@H]2C=CC[C@@H](C[C@H](OC)[C@@]3(CO3)[C@@H](OC)C[C@@H](OC)[C@@H]1C)O2`: the inhibition is -21.1%. As for `NCCc1ccc(S(=O)(=O)F)cc1`, the figure is 18.9%; as for `Clc1ccc([C@@H]2CC3CCC2N3)cn1` (stereo not given in full), -1.27%. As for `CC1=CC(=Cc2sc3ccccc3[n+]2C)C=C(C)O1`, the figure is 71.6% (active); as for `CCC/C(=N\O)c1c[nH]c2ccccc12`, -11.3%; as for `Cc1ccc(P(=S)(c2ccc(C)o2)N2CCOCC2)o1`, -6.39%. As for `O=C(C1CC(=O)N(C2CCCC2)C1)N1CCC2(CC1)OCCO2` (stereo not given), the figure is -6.43%. For `COC(=O)C1=C(c2ccc(-c3ccccc3)c(F)c2)C[C@@H]2CC[C@H]1N2C(=O)NCc1ccc(F)cc1`, the inhibition is 9.38%. With `O=S(=O)(c1ccccc1)N1CCC2CCNC2C1` (stereo not given), the inhibition was 12.5%. For the compound `CS(=O)(=O)N1CCC2CCNC2C1` (stereo not given), the inhibition is 8.62%. In the case of `Cc1ccccc1CCC[C@@H](CC1CCCCC1)CN(C)C(=O)Oc1ccccc1`, the inhibition was 0.63%. As for `COc1cc(OC)cc(C(=O)NCCN2CCC3(CC2)C(=O)NCN3c2ccccc2)c1`, the figure is 0.55%; as for `COC1C(O)C(C)OC(OC2CCC3(C=O)C(CCC4C3CCC3(C)C(C5=CC(=O)OC5)CCC43O)C2)C1O` (stereo not given), 78.5% (active). In the case of `CCC(C)(O)C(=O)OC1C(=O)OC2CC3C(C)=CC(=O)C(O)C3(C)C3C4(O)OCC23C1C(C)C4O` (stereo not given), the inhibition is 89.2% (active).

`CCCCCCCCCCCCn1ccc(=N)cc1`: the inhibition is 81.1% (active).

Consider `Cc1cc(N2CCNC[C@@H]2C)ccc1N1CC[C@H](O)C1`, for which the inhibition was 14.6%.

As for `Cc1cccc(NC(=O)OC2CN3CCC2CC3)c1` (stereo not given), the inhibition was -3.61%. As for `COc1ccc2c(c1)[C@@]13CCCCC1[C@@H](C2)NCC3` (stereo not given in full), the figure is -12.9%; as for `Brc1ccc2c(c1)CNCc1cnnn1-2`, -8.52%.

Consider `C[C@]12CC[C@H](O)C[C@H]1CC[C@@H]1C2CC[C@]2(C)[C@@H](C3=CC(=O)OC3)[C@@H](O)C[C@]12O` (stereo not given in full), for which the inhibition is 44.1% (active). In the case of `CC(=C1C(=O)c2ccccc2C1=O)N1CCN(CCN=Cc2c(O)n(C)c(=O)n(C)c2=O)CC1` it was 13.2%; in that of `COP(=O)(Sc1ccccc1)C(Cc1ccccc1)NC(=O)OCc1ccccc1` (stereo not given), -13.2%. In the case of `O=C(NCC1=C(c2ccc3ccccc3c2)C[C@@H]2CC[C@H]1N2Cc1ccco1)c1cccs1` it was -9.66%. As for `c1ccc(C(CN2CCCCC2)c2ccccc2)cc1`, the figure is 5.82%.

`CC(C)Oc1cccc(C(=O)C2CCCN(C3CCOCC3)C2)c1` (stereo not given): the inhibition was -4.53%.

`CCN(CC)C(=O)[C@@H]1C=C2c3cccc4[nH]c(Br)c(c34)C[C@H]2N(C)C1`: the inhibition was 14.9%. As for `O=c1c2ccccc2nc(CBr)n1-c1ccc(Cl)cc1`, the figure is 6.6%; as for `CC(=NC1CCN(Cc2ccccc2)CC1)c1c(O)n(C)c(=O)n(C)c1=O`, -7.27%; as for `CCC(C)NC1(c2ccccc2)CCCCC1` (stereo not given), 6.15%.

For orientation: inhibition means the drop in the measured response relative to a control, in per cent.
